{"source": "PubChem BioAssay AID463173", "about": "(ICCB-Longwood Screening Facility, Harvard Medical School, 2010)", "note": "Hit rate of the full screen: of about 52,000 compounds, about 1,700 (3.3%) were called active. The sample as a whole holds a higher share of actives than the screen did. A number with no mark means an inactive call. Cut-off read from the data, not from the text of the source: active = survival mostly below about 52% (no sharp cut-off); inactive = mostly above about 56%."}
{"test_system": "Wild type", "experiment": "growth inhibition of S. aureus wild type versus tarO mutant, primary screen, teichoic acid synthesis inhibitors, RN4220, OD600 (AID 463173)", "conditions": "S. aureus RN4220 wild type/DeltatarO growth, OD600, 18 h, hits give low values, screened at 18.75 µg/mL (by protocol)"}
{"smiles": "C=CCc1c(C)nc(SC)[nH]c1=O", "survival": "114%"}
{"smiles": "CCOc1ccccc1CN1CCc2nc(N3CCN(C)CC3)ncc2C1", "survival": "-4% (active)"}
{"smiles": "Cc1ccc(-c2nc(NC(=O)CSc3cc(C)c4ccccc4n3)ns2)cc1", "survival": "71%"}
{"smiles": "Cc1nc2nc(SCC(=O)NCCc3ccc(Cl)cc3)nn2c(C)c1Cc1ccccc1", "survival": "56%"}
{"smiles": "CCCNC(=O)c1cc2n(n1)CCCN(Cc1ccc(C)cc1)C2=O", "survival": "129%"}
{"smiles": "CCN(CC)C(=O)Cn1c(=O)nc(-c2ccccc2F)c2cc(Cl)ccc21", "survival": "73%"}
{"smiles": "COc1ccc(C2c3c(n(C)c4ccccc34)C(=O)N2CC(=O)Nc2cccc(F)c2)cc1", "note": "(stereo unspecified)", "survival": "85%"}
{"smiles": "O=S(=O)(NCc1nc2cccnc2n1Cc1ccccc1Cl)c1ccc2c(c1)CCCC2", "survival": "73%"}
{"smiles": "COc1ccc(N2CC(C(=O)NC3=NCCS3)CC2=O)cc1", "note": "(stereo unspecified)", "survival": "102%"}
{"smiles": "Cc1ccccc1NCc1nc2ccccc2n1CCOc1ccccc1", "survival": "-20% (active)"}
{"smiles": "O=C(NCc1cccc(F)c1)c1ccc2nc(CCc3ccccc3)oc2c1", "survival": "71%"}
{"smiles": "CCOC(=O)c1c(NC(=O)CN(CC)CC)sc2c1CCC/C2=N\\O", "survival": "112%"}
{"smiles": "O=C(NCc1ccccc1Cl)c1ccc(Cn2c(SCc3ccccc3)nc3cccnc32)cc1", "survival": "68%"}
{"smiles": "O=C(NCCCO)c1cc2sc3ccccc3c2s1", "survival": "103%"}
{"smiles": "O=C(Nc1sc2c(c1C(=O)Nc1cccc(Cl)c1)CCCC2)c1cccs1", "survival": "140%"}
{"smiles": "COc1ccc(C(=O)Nc2ccc(N3CCN(c4ccccc4)CC3)c(C(=O)O)c2)cc1", "survival": "83%"}
{"smiles": "CCOC(=O)c1c(C)n(-c2ccccc2)c2ccc(OC(=O)c3cccc(Cl)c3)cc12", "survival": "78%"}
{"smiles": "COc1ccc(S(=O)(=O)NCCc2cn3ccsc3n2)cc1", "survival": "82%"}
{"smiles": "CC(C)(C)OC(=O)N1CCC(c2c(C(=O)NC3CCN(Cc4ccccc4)CC3)cnn2-c2ccc(F)cc2F)CC1", "survival": "-4% (active)"}
{"smiles": "CC(C)CSc1oc(-c2ccco2)nc1S(=O)(=O)c1ccc(Br)cc1", "survival": "27% (active)"}
{"smiles": "CCCN1C(C(=O)c2ccccc2)=C(OC(=O)C(C)(C)C)c2ccccc2S1(=O)=O", "survival": "86%"}
{"smiles": "CC1=C(C(=O)Nc2cccc(C(F)(F)F)c2)C2(CCCCCC2)OC1=O", "survival": "0% (active)"}
{"smiles": "COc1ccc(Nc2ncc3c(n2)CCN(Cc2ccc(Br)s2)C3)c(OC)c1", "survival": "127%"}
{"smiles": "COc1cc(OC)c(OC)cc1CN1CCc2nc(N3CCN(c4ccccc4F)CC3)ncc2C1", "survival": "64%"}
{"smiles": "COc1ccc(CCNC(=O)Cn2c(-c3ccc(F)cc3)cc(C(C)=O)c2C)cc1OC", "survival": "54%"}
{"smiles": "Cc1nn(CC(=O)NCc2ccccc2Cl)c(=O)c2nn(-c3ccccc3)c(C)c12", "survival": "130%"}
{"smiles": "O=C(Cn1nc(-c2ccc(Cl)cc2)ccc1=O)NCCc1ccccc1", "survival": "45%"}
{"smiles": "CCn1c(SC)nnc1C1CCCN(C(=O)c2ccccc2-c2ccccc2)C1", "note": "(stereo unspecified)", "survival": "120%"}
{"smiles": "O=C(CSCc1cccc(F)c1)NCc1ccccc1", "survival": "85%"}
{"smiles": "CC1(C)Oc2ccc(C(=O)N3CCCC3)cc2N(CC(=O)N2CCCCC2)C1=O", "survival": "101%"}
{"smiles": "COc1ccccc1N1CCN(c2ncc3c(n2)CCN(Cc2ccccc2F)C3)CC1", "survival": "67%"}
{"smiles": "Cc1ccc(-n2c(SCC(=O)c3ccccc3)nc3c([nH]c4ccccc43)c2=O)cc1", "survival": "-6% (active)"}
{"smiles": "Cc1ccc(CNC(=O)CSc2c3c(nc4ccc(Cl)cc24)CCCC3)cc1", "survival": "80%"}
{"smiles": "CC1CCN(C(=O)Cn2c(=O)n(CC3CCC(C(=O)NC(C)C)CC3)c(=O)c3sccc32)CC1", "note": "(stereo unspecified)", "survival": "78%"}
{"smiles": "COc1ccc(C(=O)NCCn2cc(SCC(=O)Nc3ccccc3)c3ccccc32)cc1OC", "survival": "65%"}
{"smiles": "Cc1ccc(-c2nc3c(C)cccn3c2Nc2ccccc2C)s1", "survival": "-2% (active)"}
{"smiles": "Cc1ccc(Sc2c(C)nn(C(=O)COc3ccc(F)cc3)c2C)cc1", "survival": "85%"}
{"smiles": "Cc1ccc(-c2nn(CC(=O)NC3CCCCC3)c3c2cnc2ccccc23)cc1", "survival": "75%"}
{"smiles": "CC(=O)c1cccc(NC(=O)c2cc(-c3ccc4c(c3)OCCO4)on2)c1", "survival": "77%"}
{"smiles": "Cc1nn(Cc2ccccc2)c(C)c1CC(=O)O", "survival": "109%"}
{"smiles": "Cc1ccn2c(Nc3ccc(C(C)C)cc3)c(-c3cccs3)nc2c1", "survival": "53%"}
{"smiles": "CC1CCCCN1CC(=O)N1CCCc2c1c(=O)oc1ccc(OCc3ccccc3)cc21", "note": "(stereo unspecified)", "survival": "43%"}
{"smiles": "CCCN1CCN(CCCNC(=O)c2cc3c(=O)n(CC)c4ccccc4c3s2)CC1", "survival": "85%"}
{"smiles": "Oc1cccc(-c2nc(-c3cccs3)c(-c3cccs3)[nH]2)c1", "survival": "3% (active)"}
{"smiles": "CCOC(=O)c1cnc2ccc(Cl)cc2c1Nc1ccc(N2CCOCC2)cc1", "survival": "0% (active)"}
{"smiles": "Cc1nnc(C)c2c(C)n(-c3ccc4c(c3)OCO4)c(C)c12", "survival": "111%"}
{"smiles": "CC(NC(=O)c1cccc(NC(=O)c2nsc3ccccc23)c1)c1ccccc1", "note": "(stereo unspecified)", "survival": "111%"}
{"smiles": "CCN(CC)C(=O)C1=C(C)Nc2nc3ccccc3n2C1c1ccc(Br)cc1", "note": "(stereo unspecified)", "survival": "80%"}
{"smiles": "COCCn1c(CNC(=O)c2cccc(N(C)C)c2)nc2cccnc21", "survival": "65%"}
{"smiles": "CCOc1ccc(OCC)c(NC(=O)c2cc(CN3CCOCC3)on2)c1", "survival": "72%"}
{"smiles": "CCc1nc(NCCCO)c2nnn(Cc3ccccc3F)c2n1", "survival": "106%"}
{"smiles": "CC1=C(C(=O)Nc2cc(Cl)ccc2C)C(c2sccc2C)n2ncnc2N1", "note": "(stereo unspecified)", "survival": "47%"}
{"smiles": "COc1ccc2c(Sc3ccc(Cl)cc3)c(C(=O)NCCCN3CCCCC3)[nH]c2c1", "survival": "-1% (active)"}
{"smiles": "Cc1ccc(N2CC(NC(=O)Cc3cccs3)CC2=O)cc1", "note": "(stereo unspecified)", "survival": "0% (active)"}
{"smiles": "Cc1c(Cl)cccc1-n1nc(C)c2c(C)cc(=O)n(CC(=O)N3CCCc4ccccc43)c21", "survival": "71%"}
{"smiles": "Cn1cnc2c(=O)oc3ccc(S(=O)(=O)N4CCN(c5ccccc5)CC4)cc3c21", "survival": "87%"}
{"smiles": "O=C(NCCn1cc(SCc2cccc(F)c2)c2ccccc21)c1cccc(C(F)(F)F)c1", "survival": "8% (active)"}
{"smiles": "CCCCN(CC)C(=O)CSc1nc2n[nH]c(C)c2c(=N)n1-c1cccc(Cl)c1", "survival": "-1% (active)"}
{"smiles": "COc1ccc(NC(=O)c2ccco2)cc1NC(=O)C(C)Oc1ccc(Cl)cc1Cl", "note": "(stereo unspecified)", "survival": "6% (active)"}
{"smiles": "c1coc(-c2nc3ccccn3c2Nc2ccc3c(c2)OCCO3)c1", "survival": "70%"}
{"smiles": "CCCN(C(=O)c1cc2c(Cl)nc3ccccc3c2s1)c1cccc(C)c1", "survival": "1% (active)"}
{"smiles": "CCN1CCN(C(c2ccccc2F)c2c(O)cc(C)n(CCOC)c2=O)CC1", "note": "(stereo unspecified)", "survival": "45%"}
{"smiles": "CCc1nn2c(=O)cc(COC(=O)C3CCCCC3)nc2s1", "survival": "72%"}
{"smiles": "CCCSc1nc2c([nH]c3ccccc32)c(=O)n1C", "survival": "87%"}
{"smiles": "O=C(Nc1ccc(NC(=O)C2CC23CCC3)cc1)C1CC12CCC2", "note": "(stereo unspecified)", "survival": "118%"}
{"smiles": "COc1ccc(C(=O)N2CCN(C(=O)COc3ccccc3)CC2)cc1OC", "survival": "79%"}
{"smiles": "COc1cccc(CNC(=O)CN2C(=O)COc3ccc(S(=O)(=O)Nc4ccccc4)cc32)c1", "survival": "73%"}
{"smiles": "NC(=O)CC(c1ccccc1)c1ccc2c(c1)OCO2", "note": "(stereo unspecified)", "survival": "117%"}
{"smiles": "Cc1cccc(C)c1NC(=O)CN1C(=O)CCSc2ccc(S(=O)(=O)N3CCCC3)cc21", "survival": "72%"}
{"smiles": "Cc1cc2c(cc1S(=O)(=O)N(C)CC(=O)Nc1cccc(C#N)c1)OCC(=O)N2", "survival": "-4% (active)"}
{"smiles": "C=CCn1c(=O)[nH]c(=O)n(CC=C)c1=O", "survival": "111%"}
{"smiles": "CCc1ccc(C(=O)NC2=NC(c3ccccc3F)CC(=O)N2)cc1", "note": "(stereo unspecified)", "survival": "166%"}
{"smiles": "Cc1ccc(-n2ncc3c(N(CCO)Cc4ccccc4)ncnc32)cc1", "survival": "0% (active)"}
{"smiles": "CNC(=O)Nc1ccc2nc(C)sc2c1", "survival": "112%"}
{"smiles": "Cc1ccn2c(Nc3ccccc3C)c(-c3cccnc3)nc2c1", "survival": "71%"}
{"smiles": "Cc1cc(S(=O)(=O)C(CNC(=O)COc2ccccc2)c2cccs2)ccc1F", "note": "(stereo unspecified)", "survival": "153%"}
{"smiles": "COc1c(C)cccc1C(=O)Nc1cccc2ccc(C)nc12", "survival": "-14% (active)"}
{"smiles": "Cc1ccc(Nc2c(-c3ccc(N4CCOCC4)cc3)nc3c(C)cccn23)cc1", "survival": "83%"}
{"smiles": "COc1ccc2cc3cc(C(=O)NCc4ccccc4OC)oc3nc2c1", "survival": "80%"}
{"smiles": "O=C(Nc1ccccc1)C(Cc1ccccc1)N1Cc2ccccc2C1=O", "note": "(stereo unspecified)", "survival": "90%"}
{"smiles": "COc1ccc(C(C(=O)NC2CCCC2)N(Cc2ccc(C)cc2)C(=O)c2ccn[nH]2)cc1OC", "note": "(stereo unspecified)", "survival": "103%"}
{"smiles": "COCCCNC(=O)c1ccc2nc(CCc3ccccc3)oc2c1", "survival": "88%"}
{"smiles": "CCOc1ccc(NC(=O)CN(c2ccc(Cl)cc2C)S(=O)(=O)c2ccccc2)cc1", "survival": "77%"}
{"smiles": "CCN(CC)Cc1cc(C(=O)O)oc1C(C)(C)C", "survival": "106%"}
{"smiles": "COc1ccccc1-c1nc(SCC(=O)c2ccc(Cl)cc2)n[nH]1", "survival": "131%"}
{"smiles": "CC(C(=O)N(C(C)C)C(C)C)N1CCN(C)CC1", "note": "(stereo unspecified)", "survival": "93%"}
{"smiles": "COc1ccc(CN(C(=O)c2cc(=O)c3ccccc3o2)C2CCS(=O)(=O)C2)cc1OC", "note": "(stereo unspecified)", "survival": "118%"}
{"smiles": "COc1ccc(NC(=O)Cn2cnc3ccc(S(=O)(=O)N4CCC(C)CC4)cc3c2=O)cc1Cl", "survival": "158%"}
{"smiles": "O=S(=O)(c1ccc(Cl)cc1)c1nc(-c2ccccc2Br)oc1NCc1ccccc1", "survival": "96%"}
{"smiles": "O=C(Nc1nc2ccccc2n1CCOc1ccccc1Cl)c1ccccc1", "survival": "36%"}
{"smiles": "O=C(O)CC1=C(c2cccs2)CCC1=O", "survival": "105%"}
